Assay results reported in the OligoGym collection.

Each sequence was assayed against SFTA2 (assay: pooled miR-30 sensor sort-seq; sequence = guide strand). Conditions: shRNA.
Further: reference of the scale not given here.

| Sequence | sensor-assay potency score (higher = more potent) |
| --- | --- |
| TCAGTTGCAAAGTCATACCCGG | 0.0994 |
| ATGGTGTTGAGATCTTGCATGG | -1.27 |
| TTCAGTTGCAAAGTCATACCCG | 0.378 |
| TCCATGTGAGCTGCCAAGGAGG | -1.63 |
| TGTCAGAAAAGACTCCTTCAGC | -0.402 |

Each sequence was assayed against SGK1 in the same assay as above. Conditions: shRNA.

| Sequence | sensor-assay potency score (higher = more potent) |
| --- | --- |
| TTCTGTAAAACTTTGACTGCAT | 0.858 |
| TTTGACTGCATAGAACACTTCT | 0.33 |
| TTTAGCATGAGGATTGGACGAC | -0.303 |
| TAAGTCTCTATAAACGATGTTC | -0.772 |
| TACATTTCAGCTGTGTTTCGGC | 0.293 |
| TTTTAAGTCTCTATAAACGATG | -1.25 |
| TTTGCTGAGAAGGACTTGGTGG | 0.0605 |
| TACAATTTGTCAGCAGTCTGGA | 0.173 |
| TTGCTAGAAGAACCTTTCCAAA | -1.79 |
| TTATTAATGAGATCATCCCAGT | -0.742 |
| TTGTCGTACATTTCAGCTGTGT | -0.298 |
| TTCTTCAACAGAACATTCCGCT | 0.565 |

The sequences below were run against SGTA in the same assay as above. Conditions: shRNA.

| Sequence | sensor-assay potency score (higher = more potent) |
| --- | --- |
| TATCAACTCTGGGTTCTGCTGC | 0.409 |
| TAGGCCTTGCTGTAGGCCGGGT | -1.17 |
| TGAGCTGCTCTATCAACTCTGG | -0.693 |
| TTGGACTTGTATGTCTCGTTGT | 0.614 |
| TTCCACTTTCATCTGCTCGTTT | 0.488 |
| TTCTGCTGCTGCATCTGCTGGG | 0.386 |
| AAGGTCACTGTCTTCTACCGTC | 0.33 |
| TTTTCCACTTTCATCTGCTCGT | -0.241 |
| TTGTATGTCTCGTTGTCGGGGT | 0.213 |
| TTGAGCTCGATGGCTTTTCCGT | -0.866 |
| TATCTTGAGGTTGGACTTGTAT | -0.792 |
| TCATCTGCTCGTTTCCTTCGGT | 0.113 |

These sequences were tested against SH3YL1 in the same assay as above. Conditions: shRNA.

| Sequence | sensor-assay potency score (higher = more potent) |
| --- | --- |
| TTGGAGGTAATTCTTTAGCAGA | -1.34 |
| TTGAGAGCCAGAGTTCAGCTGG | 0.176 |
| TTTCATAAAGATCTTCGGCTTG | -0.146 |
| TTGCATTGATTCGTTGTCCTTC | 0.55 |
| TTAACTAGTAAATCCTGTCAGT | -0.0626 |
| TTTTCTTGCATTGATTCGTTGT | 0.574 |
| TAACTGTGATTCTGTCTCCAGC | -0.946 |
| TTGCTTAACTAGTAAATCCTGT | 0.218 |
| TTTAGCAGAAGACTTCCTCTGC | 0.193 |
| ATAACTGTGATTCTGTCTCCAG | -0.286 |
| TTATATTCATTTCTGTTGCTTT | -0.121 |
